Reference: PubChem BioAssay (NCI)
The panel holds about 83,000 compounds, 20% with a hit somewhere; the sample as a whole holds those more often.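 Testing used 96-well plates and a 48-hour single-concentration exposure. Example: -40 means 40% of the starting cells died.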 A number with no mark means an inactive call. Calls of active or inactive are those of the source. The calls were made as follows: active = growth percent below 10; inactive = the rest.

What was measured:
Assay in all cases: NCI-60 one-dose screen, 48 h (100 = growth as untreated, 0 = no growth, -100 = all killed)
Conditions in all cases: 10 µM
SK-MEL-2 melanoma = test system: SK-MEL-2 melanoma
EKVX NSCLC = test system: EKVX NSCLC
SN12C renal = test system: SN12C renal
UO-31 renal = test system: UO-31 renal
TK-10 renal = test system: TK-10 renal
ACHN renal = test system: ACHN renal
CAKI-1 renal = test system: CAKI-1 renal
A498 renal = test system: A498 renal
MOLT-4 leukemia = test system: MOLT-4 leukemia
CCRF-CEM leukemia = test system: CCRF-CEM leukemia

| Compound | growth (SK-MEL-2 melanoma) | growth (EKVX NSCLC) | growth (SN12C renal) | growth (UO-31 renal) | growth (TK-10 renal) | growth (ACHN renal) | growth (CAKI-1 renal) | growth (A498 renal) | growth (MOLT-4 leukemia) | growth (CCRF-CEM leukemia) |
| --- | --- | --- | --- | --- | --- | --- | --- | --- | --- | --- |
| COc1cc(C(=O)N2CCN(c3cc4c(cc3F)c(=O)c(C(=O)NO)cn4C3CC3)CC2)cc(OC)c1OC | 90.2% | 89.5% | 108% | 92.1% | 87.4% | 101% | 94.4% | 91.4% | 103% |  |
| COc1cc(Cc2cc(-c3ccccc3)n[nH]c2=O)cc(OC)c1OC | 56.6% | 43.6% | 72.9% | 58.3% | 75.5% | 86.4% | 64.6% | 69% | 30.9% |  |
| COc1cc(-c2csc(NC(=O)Nc3cc(C(F)(F)F)cc(C(F)(F)F)c3)n2)cc(OC)c1OC | 7.21% (active) | 4.59% (active) | 7.93% (active) | 7.12% (active) | 9.24% (active) | 4.33% (active) | 10.4% | 10.1% | 17.4% |  |
| O=C(CCn1cnc2c(cc(-c3ccccc3)n2-c2ccccc2)c1=O)Nc1ccc(F)cc1 | 84.5% | 80.8% | 73.6% | 75% | 92.8% | 55.7% | 97.1% | 63.8% | 85.5% |  |
| O=S(=O)(NCCCNc1nccc(-c2cn(-c3ccccc3)nc2-c2ccc(Cl)c(O)c2)n1)c1ccccc1 | 65.5% | 55.2% | 67.2% | 45.9% | 76.9% | 66.1% | 90.4% |  | 43.1% |  |
| Cc1c2cnccc2c(C)c2c1c1cc(O)ccc1n2C(C)C | -14.4% (active) | 9.67% (active) | -6.79% (active) | -3.92% (active) | 56.2% | -1.61% (active) | 15.6% |  | -4.53% (active) |  |
| COc1ccc(C(=O)c2ccccc2CN2C(=O)c3ccccc3C2=O)cc1 | 103% | 101% | 105% | 75.1% | 104% | 102% | 102% |  | 87% | 91.5% |
| O=C(Nc1ccccc1)Nc1ncnc2c1ncn2-c1ccccc1 | 104% | 78.5% | 83.3% | 69.4% | 75.2% | 22.2% | 82.5% |  | 94.1% |  |
| N#Cc1c(-c2ccc(Cl)cc2)n(O)c2ccccc12 | 8.25% (active) | 30.2% | 16.1% | 11% | 66.6% | 35.4% | 20.7% |  | 18.1% | 16.2% |
| C/C(=C/CCC(C)[C@@H]1CC[C@]2(C)C3=C(CC[C@@]12C)[C@@]1(C)CCC(=O)C(C)(C)[C@@H]1CC3)C(=O)O (stereo not given in full) | -52.1% (active) | -76.5% (active) | -77.5% (active) | -95.5% (active) | -86.1% (active) | -93.5% (active) | -92.8% (active) |  | -35.3% (active) | -21% (active) |
| Clc1nc2ccccc2cc1Cn1nnc(Cc2ccccc2)n1 | 58.8% | 36.1% | 70.3% | -81% (active) | 60.9% | 52.2% | 40.5% |  | 43.1% |  |
| O=C1NC(=O)c2c(CCCSc3nc4ccccc4c(=O)n3CCc3ccccc3)cccc21 | 105% | 16.3% | 91.7% | 70.6% | 124% | 69.9% | 18.5% |  | 81.3% | 96% |
| O=C1c2c(c3c4ccccc4n(CCCCCCN4CCOCC4)c3c3[nH]c4ccccc4c23)C(=O)N1O | 110% | 82.4% | 75.8% | 9.13% (active) | 111% | 92.6% | 96.7% |  | 66.3% |  |
| IC(I)I | 108% | 102% | 95.1% | 97.2% | 107% | 110% | 103% |  | 102% |  |
| COc1ccc(-c2nn(-c3cccc(Cl)c3)cc2-c2c(C#N)c(=O)n3[nH]c(-c4ccccc4)nc3c2C#N)cc1 | 88.6% | 35.9% | 104% | 82.5% | 123% | 101% | 62.9% |  | 61.6% | 74.4% |
| COc1ccc(-c2nn(-c3cccc(Cl)c3)cc2-c2c(C#N)c(=O)n3[nH]c(-c4ccc(C)cc4)nc3c2C#N)cc1 | 46% | 37.9% | 60.9% | 34.7% | 58% | 43.2% | 15.2% |  | -23.8% (active) | 31.4% |
| N#Cc1c(-c2ccc(Cl)cc2)cc(-c2cc(O)ccc2O)nc1N | 31.2% | 42.9% | -2.03% (active) | 59% | 79.6% | 8.35% (active) | 82.8% |  | 11.3% |  |
| Cc1cc(O)ccc1C1=NN(c2ccc(S(C)(=O)=O)cc2)C(=O)CC1 | 68.7% | 72.2% | 90.3% | 48.8% | 105% | 79.7% | 25.4% |  | 52.7% | 69.7% |
| CC(=O)C1N=NCC1c1ccccc1 (stereo not given) | 97.3% | 101% | 88.7% | 92.3% | 96.1% | 95.8% | 95.4% |  | 96.7% | 104% |
| Cc1c2c[n+](C(C)C)ccc2c(C)c2c1[nH]c1ccccc12 | 12.3% | 29.4% | -11.8% (active) | 72.1% | 54% | 85.7% | 96% |  | 14.8% |  |
| COc1ccc(-c2cc(-c3cc(OC)ccc3OC)nc(N)c2C#N)cc1 | 77.1% | 70.5% | 59% | 69.4% | 103% | 66.1% | 90.3% |  | 85% |  |
| CCOC(=O)c1sc2ncnc(Nc3ccc4c(cnn4C(=O)Nc4ccc(C)c(Cl)c4)c3)c2c1C | 83.5% | 97.6% | 96.5% | 94.7% | 90.8% | 107% | 96% |  | 95.6% |  |
| COc1ccc2nc(Cl)c(Cn3nnc(Cc4ccccc4)n3)cc2c1 | 49.6% | 24.5% | 57.3% | 14.7% | 34.9% | 41.5% | 43.9% |  | 10.3% |  |
| COc1cccc(CNc2cccc3cn[nH]c23)c1O | 103% | 79.9% | 91% | 60.1% | 92.4% | 98.7% | 85.9% |  | 98% | 101% |
| Cc1c2cnccc2c(C)c2c1oc1ccccc12 | 112% | 38.3% | 69.1% | 40.4% | 48.4% | 58.6% | 66% |  | 3.5% (active) | 62.8% |
| Cn1c2ccccc2c2c3[nH][nH]c(=O)c3c3c4ccccc4[nH]c3c21 | 10.9% | 49% | 16.1% | -26.9% (active) | 93% | -8.79% (active) | 60.2% |  | 5.9% (active) |  |
| Cc1cc(NC(=O)c2ccc(C)c(Nc3nccc(-c4cccnc4)n3)c2)cc(-n2cnc(C)c2)c1 | 83.5% | -56.9% (active) | 27.5% | -55% (active) | -20.5% (active) | -13.7% (active) | -80.2% (active) |  | 14.3% | 38.1% |
| CCc1ccc(C2=NN(c3ccc(S(C)(=O)=O)cc3)C(=O)CC2)cc1 | 36.9% | 60.4% | 31.4% | 33.3% | 71.1% | 46% | 16.7% |  | 15.3% | 15.6% |
